Measurements published in PubChem BioAssay (NCATS).
Records with an inconclusive call do not appear. Where a call stands in place of a potency, no number is given. The source made the active and inactive calls. Calls follow the shape of the dose curve; as a rule, active = well fitted curve in the direction sought with a large enough effect; inconclusive = small, poorly fitted or top-dose-only effect, or another doubt; inactive = no such curve, though single readings can be large; an effect the other way counts as inactive or inconclusive.

Legend:
[1] = qHTS of pediatric cancer cell lines to identify multiple opportunities for drug repurposing: Primary screen for Rh18 cells (AID 1347102); also: nearly all actives have a fitted effect of over 65% in size; also: potency is read from the fitted curve at half-maximal effect
In short: (§1)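 Cells (500-1,000/well) rested 5 h, then received compounds for 48 h; metabolically active cells were measured by CellTiter-Glo luminescence. Final concentrations spanned up to 46 µM (MIPE, 11-point) or 0.59 nM-46 µM (NPC, 8-point) in primary screens, 11-point in follow-ups.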

[2] = qHTS of pediatric cancer cell lines to identify multiple opportunities for drug repurposing: Primary screen for OHS-50 cells (AID 1347103); also: nearly all actives have a fitted effect of over 40% in size; also: potency is read from the fitted curve at half-maximal effect
In short: as §1

[3] = qHTS of pediatric cancer cell lines to identify multiple opportunities for drug repurposing: Primary screen for RD cells (AID 1347104); also: nearly all actives have a fitted effect of over 55% in size; also: potency is read from the fitted curve at half-maximal effect
In short: (§2)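 ATP-based luminescence (CellTiter-Glo) quantifies viability after a 48-hour exposure. Compounds are dosed across 8 or 11 final concentrations; DMSO and 2.3 µM bortezomib serve as controls.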

[4] = qHTS of pediatric cancer cell lines to identify multiple opportunities for drug repurposing: Primary screen for MG 63 (6-TG R) cells (AID 1347105); also: nearly all actives have a fitted effect of over 50% in size
In short: as §2

[5] = qHTS of pediatric cancer cell lines to identify multiple opportunities for drug repurposing: Primary screen for control Hh wild type fibroblast cells (AID 1347106);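 also: series mostly up to about 46 µM; a drop in luminescence marks cytotoxicity and a rise apparent proliferation; nearly all actives have a fitted effect of over 55% in size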
In short: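 Viability after 48 h compound treatment at 37C, 500-1,000 cells/well, read as ATP luminescence with CellTiter-Glo. Primary screens used 11-point (MIPE, 0.78 nM-46 µM) or 8-point (NPC, 0.59 nM-46 µM) final concentrations; follow-up screens used 11-point dilutions.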

[6] = qHTS of pediatric cancer cell lines to identify multiple opportunities for drug repurposing: Primary screen for Rh30 cells (AID 1347107); also: series mostly up to about 46 µM; nearly all actives have a fitted effect of over 75% in size
In short: as §1

[7] = qHTS of pediatric cancer cell lines to identify multiple opportunities for drug repurposing: Primary screen for Rh41 cells (AID 1347108);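 also: series mostly up to about 46 µM; luminescence drop marks cytotoxic hits; nearly all actives have a fitted effect of over 70% in size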
In short: as §2

| SMILES | Potency [1] | Potency [2] | Potency [3] | Potency [4] | Potency [5] | Potency [6] | Potency [7] |
| --- | --- | --- | --- | --- | --- | --- | --- |
| Cc1cc(NS(=O)(=O)c2ccc(N)cc2)nc(C)n1 | inactive | inactive | inactive | inactive | inactive | inactive |  |
| OC[C@H]1O[C@@H](Oc2ccc(O)cc2)[C@H](O)[C@@H](O)[C@@H]1O | inactive | inactive | inactive | inactive | inactive | inactive | inactive |
| NC(=O)c1ccccc1O | inactive | inactive | inactive | inactive | inactive | inactive |  |
| CC(=O)Nc1ccc(S(=O)(=O)Nc2ccc([N+](=O)[O-])cc2)cc1 | inactive | inactive | inactive | inactive | inactive | inactive |  |
| COc1cc(C(=S)N2CCOCC2)ccc1O | inactive | inactive | inactive | inactive | inactive | inactive | inactive |
| CCC1Nc2cc(Cl)c(S(N)(=O)=O)cc2S(=O)(=O)N1 (stereo not given) | inactive | inactive | inactive | inactive | inactive | inactive |  |
| CCNC(=O)NCc1cccc(Cl)c1 | inactive | inactive | inactive | inactive | inactive | inactive |  |
| CCCCNC(=O)NS(=O)(=O)c1ccc(N)cc1 | inactive | inactive | inactive | inactive | inactive | inactive |  |
| CCOc1cc(OCC)c(C(=O)CCC(=O)O)cc1OCC | inactive | inactive | inactive | inactive | inactive | inactive |  |
| NC(=O)C1(N2CCCCC2)CCN(CCCC(=O)c2ccc(F)cc2)CC1 | inactive | inactive | inactive | inactive | inactive | inactive |  |
| Cc1ccc(-c2ncc(Cl)cc2-c2ccc(S(C)(=O)=O)cc2)cn1 | inactive | inactive | inactive | inactive | inactive | inactive |  |
| CC(=O)NCCCCCC(=O)O | inactive | inactive | inactive | inactive | inactive | inactive |  |
| CC(=O)Nc1ccc(OCC(O)CNC(C)C)cc1 (stereo not given) | inactive | inactive | inactive | inactive | inactive | inactive |  |
| CC(=O)N[C@@H](CCC(=O)O)C(=O)O | inactive | inactive | inactive | inactive | inactive | inactive | inactive |
| CCc1nn(CCCN2CCN(c3cccc(Cl)c3)CC2)c(=O)n1CCOc1ccccc1 | inactive | 24.6 µM (active) | inactive | inactive | inactive | inactive |  |
| CCCCCN=C(N)N/N=C/c1c[nH]c2ccc(OC)cc12 | 9.44 µM (active) | 11 µM (active) |  |  |  |  |  |
| O=C(Nc1cccc(C2=NCCN2)c1)Nc1cccc(C2=NCCN2)c1 | inactive | inactive | inactive | inactive | inactive | inactive |  |
| CCCCCCCCCCCCCC[N+](C)(C)Cc1ccccc1 | 5.96 µM (active) | 4.37 µM (active) | 21.1 µM (active) |  |  |  |  |
| Nc1ccc(S(=O)(=O)Nc2cnc3ccccc3n2)cc1 | inactive | inactive | inactive | inactive | inactive | inactive | inactive |
| CN(C)CCOC(c1ccc(Cl)cc1)c1ccccn1 (stereo not given) | inactive | inactive | inactive | inactive | inactive | inactive | inactive |
| C[N+]12CCC(CC1)C(OC(=O)C(O)(c1ccccc1)c1ccccc1)C2 (stereo not given) | inactive | inactive | inactive | inactive | inactive | inactive |  |

| SMILES | Potency [1] | Potency [2] | Potency [3] | Potency [4] | Potency [5] | Potency [6] | Potency [7] |
| --- | --- | --- | --- | --- | --- | --- | --- |
| Cc1cc(CC(=O)O)c(C)n1-c1ccc(Cl)cc1 | inactive | inactive | inactive | inactive | inactive | inactive | inactive |
| Cc1cc(-c2ccccc2)nnc1NCCN1CCOCC1 | inactive | inactive | inactive | inactive | inactive | inactive |  |
| CCCCc1cc2ccccc2c(OCCN(C)C)n1 | inactive | 15.5 µM (active) | inactive | inactive | inactive | inactive | inactive |
| CNCCc1ccccn1 | inactive | inactive | inactive | inactive | inactive | inactive |  |
| CC(C)(C)NC[C@H](O)COc1cccc2c1CCCC2=O | inactive | inactive | inactive | inactive | inactive | inactive |  |
| Cn1c(=O)c2[nH]c(Br)nc2n(C)c1=O | inactive | inactive | inactive | inactive | inactive | inactive | inactive |
| NS(=O)(=O)c1ccc(Cl)c(S(N)(=O)=O)c1 | inactive | inactive | inactive | inactive | inactive | inactive | inactive |
| O=C1C(CCS(=O)c2ccccc2)C(=O)N(c2ccccc2)N1c1ccccc1 (stereo not given) | inactive | inactive | inactive | inactive | inactive | inactive | inactive |
| O=C(O)Cc1csc(-c2ccc(Cl)cc2)n1 | inactive | inactive | inactive | inactive | inactive | inactive |  |
| O=C1C(=O)c2ccccc2C(O)=C1C1CCC(c2ccc(Cl)cc2)CC1 (stereo not given) | inactive | inactive | inactive | inactive | inactive | inactive | inactive |
| CC(=O)NO | inactive | inactive | inactive | inactive | inactive | inactive |  |
| Nc1nc(-c2ccccc2)c(Br)c(=O)[nH]1 | inactive | inactive | inactive | inactive | inactive | inactive |  |
| C[C@]12CCC(=O)C=C1C=C[C@@H]1[C@@H]2CC[C@@]2(C)[C@H]1CC[C@@]21CCC(=O)O1 | inactive | 15.5 µM (active) | inactive | inactive | inactive |  |  |
| CC(C(=O)O)c1cccc(Oc2ccccc2)c1 (stereo not given) | inactive | inactive | inactive | inactive | inactive | inactive |  |
| COc1cc([C@H]2Oc3cc([C@H]4Oc5cc(O)cc(O)c5C(=O)[C@@H]4O)ccc3O[C@@H]2CO)ccc1O | inactive | inactive | inactive | inactive | inactive | inactive | inactive |
| COc1ccc(CCN(C)CCCN2CCc3cc(OC)c(OC)cc3CC2=O)cc1OC | inactive | inactive | inactive | inactive | inactive | inactive | inactive |
| CCCCCCCC/C=C\CCCCCCCCN | inactive | inactive | inactive | inactive | inactive | inactive | inactive |
| Cc1cc2c(OCC(CNC(C)(C)C)OC(=O)c3ccccc3)cccc2[nH]1 (stereo not given) | inactive | inactive | inactive | inactive | inactive | inactive | inactive |
| CCCCC(CC)COC(=O)c1ccc(N(C)C)cc1 (stereo not given) | inactive | inactive | inactive | inactive | inactive | inactive | inactive |
| Cc1ccc(S(=O)(=O)NC(=O)NC2CCCC2)cc1 | inactive | inactive | inactive | inactive | inactive | inactive | inactive |
| O=C(O)CCC(=O)Nc1ccc(S(=O)(=O)Nc2nccs2)cc1 | inactive | inactive | inactive | inactive | inactive | inactive | inactive |

| SMILES | Potency [1] | Potency [2] | Potency [3] | Potency [4] | Potency [5] | Potency [6] | Potency [7] |
| --- | --- | --- | --- | --- | --- | --- | --- |
| CC(=O)Oc1ccc(C)cc1 | inactive | inactive | inactive | inactive | inactive | inactive | inactive |
| OC[C@H]1O[C@@H]2O[C@H]3[C@H](O)[C@@H](O)[C@@H](O[C@H]4[C@H](O)[C@@H](O)[C@@H](O[C@H]5[C@H](O)[C@@H](O)[C@@H](O[C@H]6[C@H](O)[C@@H](O)[C@@H](O[C@H]7[C@H](O)[C@@H](O)[C@@H](O[C@H]8[C@H](O)[C@@H](O)[C@@H](O[C@H]1[C@H](O)[C@H]2O)O[C@@H]8CO)O[C@@H]7CO)O[C@@H]6CO)O[C@@H]5CO)O[C@@H]4CO)O[C@@H]3CO | inactive | inactive | inactive | inactive | inactive | inactive | inactive |
| O=S(c1cc(Cl)cc(Cl)c1O)c1cc(Cl)cc(Cl)c1O | inactive | inactive | inactive | inactive | inactive | inactive | inactive |
| CCC(Cc1c(I)cc(I)c(N)c1I)C(=O)O (stereo not given) | inactive | inactive | inactive | inactive | inactive | inactive | inactive |
| C[C@@H](O)[C@H]1C(=O)N2C(C(=O)O)=C(S[C@@H]3CN[C@H](CNS(N)(=O)=O)C3)[C@H](C)[C@H]12 | inactive | inactive | inactive | inactive | inactive | inactive | inactive |
| COc1ccc2c(c1)c1c3n2CCN(C)C3=NCC1 | inactive | inactive | inactive | inactive | inactive | inactive | inactive |
| CC(C)(C)NC[C@H](O)COc1nsnc1N1CCOCC1 | inactive | inactive | inactive | inactive | inactive | inactive | inactive |
| CC(=O)Nc1ccc(CC(=O)O)cc1 | inactive | inactive | inactive | inactive | inactive | inactive | inactive |
| CC[N+](C)(CC)CCOC(=O)C(O)(c1ccccc1)C1CCCCC1 (stereo not given) | inactive | inactive | inactive | inactive | inactive | inactive | inactive |
| CC(C)(C)NCC(O)COc1cccc2c1C[C@H](O)[C@H](O)C2 (stereo not given in full) | inactive | inactive | inactive | inactive | inactive | inactive | inactive |
| O=C(O)C(Cc1cc(I)c(O)c(I)c1)c1ccccc1 (stereo not given) | inactive | inactive | inactive | inactive | inactive | inactive | inactive |
| O=C(NCCc1c[nH]c2ccccc12)c1cccnc1 | inactive | inactive | inactive | inactive | inactive | inactive | inactive |
| Nc1nc(N)c(-c2ccccc2)s1 | inactive | inactive | inactive | inactive | inactive | inactive | inactive |
| O=S(=O)(O)c1ccc(O)cc1 | inactive | inactive | inactive | inactive | inactive | inactive | inactive |
| CC(C)CCCC(C)N (stereo not given) | inactive | inactive | inactive | inactive | inactive | inactive | inactive |
| COc1ccc(S(=O)(=O)N2c3ccc(Cl)cc3[C@@](O)(c3ccccc3Cl)[C@H]2C(=O)N2CCC[C@@H]2C(N)=O)cc1OC | inactive | inactive | inactive | inactive | inactive | inactive | inactive |
| COc1ccccc1N1CCN(CCCCNC(=O)c2ccc(-c3ccc(C(C)=O)cc3)cc2)CC1 | inactive | inactive | inactive | inactive | inactive | inactive | inactive |
| Nc1ccc(S(=O)(=O)NCc2ccccc2)cc1 | inactive | inactive | inactive | inactive | inactive | inactive | inactive |
| COc1cc(C(=O)NCc2ccc(OCCN(C)C)cc2)cc(OC)c1OC | inactive | inactive | inactive | inactive | inactive | inactive | inactive |
